High-throughput results (PubChem BioAssay)
DT40 TDP1 CPT – qHTS for Inhibitors of human tyrosyl-DNA phosphodiesterase 1 (TDP1): qHTS in cells in presence of CPT; 420,000 compounds, 12% hits; chicken DT40 Tdp1-/-;hTDP1 cells + 20 nM CPT, ATP luminescence, 48 h; Potency, µM (highest dose often 46.2 µM), actives largely listed as inhibitors; also: nearly all actives have a fitted effect of over 55% in size
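Chicken DT40 Tdp1-/- cells stably complemented with human TDP1 were seeded at 400 cells/well in medium containing 20 nM camptothecin, exposed to pin-transferred compounds, and grown at 37 °C for at least 48 hr. Viability was read as ATP luminescence.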
ELG1 repair inh – qHTS screen for small molecules that inhibit ELG1-dependent DNA repair in human embryonic kidney (HEK293T) cells expressing luciferase-tagged ELG1; HEK293T ELG1-luciferase reporter, luminescence, 16 h; DNA damage induced by 5-fluorouridine; Potency, µM (doses to about 46.1 µM), hits mostly inhibitors; 330,000 compounds, 2.3% hits; also: nearly all actives have a fitted effect of over 55% in size
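5-Fluorouridine DNA damage + compound/DMSO, 2,000 cells/well, 16 h, 37 °C/5% CO2. ONE-Glo, 30 min RT, luminescence. Readout = decrease in reporter signal.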
RORg inh – qHTS for inhibitors of ROR gamma transcriptional activity; 310,000 compounds, 5.4% hits; AID 2551, 2010; Nuclear receptor ROR-gamma (Mus musculus), P51450; Potency, µM (top dose mostly 53.6 µM), usual class: inhibitors; Drosophila S2 Gal4-RORgamma UAS-luciferase reporter, 20 h; also: nearly all actives have a fitted effect of over 60% in size
Target sequence (P51450 whole entry, looked up, the tested form may be a part): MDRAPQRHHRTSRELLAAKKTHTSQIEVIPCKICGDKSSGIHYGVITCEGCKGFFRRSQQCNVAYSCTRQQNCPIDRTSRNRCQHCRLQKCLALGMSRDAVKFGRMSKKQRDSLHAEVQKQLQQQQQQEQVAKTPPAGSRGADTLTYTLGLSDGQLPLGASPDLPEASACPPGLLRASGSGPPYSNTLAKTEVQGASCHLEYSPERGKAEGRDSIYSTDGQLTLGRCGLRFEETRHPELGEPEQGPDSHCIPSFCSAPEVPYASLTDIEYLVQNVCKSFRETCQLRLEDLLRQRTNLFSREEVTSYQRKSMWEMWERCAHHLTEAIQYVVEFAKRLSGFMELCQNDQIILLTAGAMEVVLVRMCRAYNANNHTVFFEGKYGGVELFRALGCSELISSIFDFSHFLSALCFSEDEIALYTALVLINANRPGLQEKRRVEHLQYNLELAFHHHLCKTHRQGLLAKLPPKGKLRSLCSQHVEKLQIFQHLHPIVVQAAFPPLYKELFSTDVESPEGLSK
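Drosophila S2 cells stably expressing Gal4-DBD/mouse RORγ fusion under metallothionein promoter plus UAS-luciferase; compound 1 h, then 700 uM CuSO4 induction for 20 h at ambient temperature; inhibition read as reduced luminescence.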
Gal4-VP16 FLuc – VP16 counterscreen qHTS for inhibitors of ROR gamma transcriptional activity | Drosophila S2 Gal4-VP16 UAS-luciferase, luminescence, 20 h | Potency, µM (highest dose often 53.6 µM), hits mostly inhibitors | 310,000 compounds, 3.5% hits;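 also: Gal4-VP16 expression switched on by copper sulfate through the metallothionein promoter; nearly all actives have a fitted effect of over 50% in size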
IL1B secr inh – qHTS for Inhibitors of Inflammasome Signaling: IL-1-beta AlphaLISA Primary Screen; 360,000 compounds, 4.7% hits; THP-1 LPS/ATP IL-1B secretion, AlphaLISA, 16 h; stronger effect = lower value; activity change, % at 57.5 µM; in the data active = activity change below about -50%; inconclusive = mostly about -30% to -49%
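THP-1 cells pretreated 1 hr with compounds (up to 57.5 uM final), then stimulated with LPS (250 ng/mL final) plus ATP (1.25 mM final); secreted IL-1B measured by AlphaLISA after 16 hr, decreased signal indicating inhibition.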
TDP1 cell noCPT – qHTS for Inhibitors of human tyrosyl-DNA phosphodiesterase 1 (TDP1): qHTS in cells in absence of CPT; DT40 Tdp1-/- hTDP1 cells, no CPT, ATP luminescence, 48 h; Potency, µM (titrated, usually from 46.2 µM), hits mostly inhibitors; 420,000 compounds, 15% hits; AID 686978, 2013; also: nearly all actives have a fitted effect of over 55% in size
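Camptothecin absent (DMSO only). Human TDP1-complemented DT40 knockout cells, 400 cells/well, 37 °C for minimum 48 hr; ATP measured via CellTiter-Glo, 30 min dark incubation, luminescence.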
A number is an active result; n = inactive; u = inconclusive; x = no result shown; [ ] = another dose, or the depositor's remark. Most compounds without a hit are left out; they make up all but 21% or so of the library. Unless noted, calls follow the shape of the dose curve; as a rule, active = well fitted curve in the direction sought with a large enough effect; inconclusive = small, poorly fitted or top-dose-only effect, or another doubt; inactive = no such curve, though single readings can be large; an effect the other way counts as inactive or inconclusive.

SMILES	DT40 TDP1 CPT	ELG1 repair inh	RORg inh	Gal4-VP16 FLuc	IL1B secr inh	TDP1 cell noCPT
OC[C@H]1O[C@@H](c2nc(-c3ccc(Br)cc3)no2)C[C@@H]1O	n	x	x	x	n	u
Cc1c(NS(=O)(=O)c2ccc(NC(=O)CCC(=O)O)cc2)c(=O)n(-c2ccccc2)n1C	n	n	n	n	-71	n
CC(=O)c1ccc(S(=O)(=O)Nc2cccc(-c3ccc4nncn4n3)c2)cc1	n	n	n	n	n	n
Cc1ccc(C)c(-c2ccc(C(=O)O)o2)c1	x	x	13µM	n	x	x
CCOC(=O)C1CCN(C(=S)NC(=O)c2cccs2)CC1	n	n	5.6µM	4.5µM	n	u
O=S1(=O)CC(N2CC=CC2)CN1Cc1ccccc1 (stereo not drawn)	u	x	x	x	n	u
Cc1ccc(-c2c3c(=O)n(C)c(=O)n(C)c3c3cnc4ccccc4n23)cc1	n	x	x	x	x	n
Cc1csc2nc(COc3ccccc3NC(=O)c3ccccc3Cl)cc(=O)n12	4.6µM	x	x	x	x	3.7µM
CC1=C(c2ccc(C(C)C)cc2)S(=O)(=O)NC1=NCc1ccccc1Br	u	x	x	x	x	13µM
C[C@](N)(COP(=O)(O)O)C(=O)O	n	x	n	n	x	n
Cc1c(Nc2nc3ccccc3nc2N2CCN(c3ccccc3)CC2)c(=O)n(-c2ccccc2)n1C	21µM	u	n	n	n	15µM
O=C(CCl)N1CCN(S(=O)(=O)c2ccc3ccccc3c2)CC1	3.3µM	n	u	u	-99	5.8µM
CC(c1nc2ccccc2[nH]1)n1c(=O)c(-c2cccnc2)nc2ccccc21 (stereo not drawn)	23.1µM	x	x	x	-88.2	u
CC(C)CCn1nc(C(=O)Nc2nc3c(s2)CCCC3)c2ccccc2c1=O	26µM	u	n[10 µM]	u	x	18µM
CCn1c2ccccc2c2cc(/C=N/NC(=O)c3cccc(C)c3)ccc21	29.1µM	u	n	n	n	18.4µM
Cc1cccc(OCCOC(=O)c2c(-c3ccccc3)noc2C)c1	u	n	u	n	n	23µM
O=S(=O)(c1ccc(Cl)cc1)N1CCCC1c1nc(-c2cccc(Cl)c2)no1 (stereo not drawn)	23.1µM	n	n	n	n	u
Clc1ccc(C2=Nn3c(Cn4nnc5ccccc54)nnc3SC2)cc1	n	n	u	n	-53	n
C=CC[C@@](C(C)=O)(C(=O)OC)C(NC(=O)OC(C)(C)C)c1ccccc1 (stereo partly drawn)	x	x	n	n	x	x
O=C(Nc1ccc(C(F)(F)F)cc1)c1cc(S(=O)(=O)NC2CCCCCC2)ccc1F	20.6µM	x	x	x	x	u
COc1ccc(CNC(=O)CCNC(=O)c2ccco2)cc1OC	n	n	x	x	n	n
O=C(CN1C(=O)C2CCCCN2c2ccc(C(=O)N3CCCC3)cc21)NCc1cccc(Cl)c1 (stereo not drawn)	u	x	x	x	x	5.8µM
Cc1cc(NC(=O)c2cc(-c3ccc(Cl)c(Cl)c3)on2)n(-c2ccccc2)n1	n	x	x	x	x	n
C=CCC1NS(=O)(=O)OCC1C(C)C (stereo not drawn)	n	n	n	n	n	u
